Compound activity as filed in PubChem BioAssay.
NS1 function inh: blocks influenza NS1 protein function. AID 2326. Potency, µM (series often up to 46.1 µM), without a hit: at the highest dose activity, positive = more growth. 0.4% of 270,000 active; calls by dose curve; further: potency means the concentration at half of the fitted maximal effect; actives are rising curves; nearly all actives have a fitted effect of over 50% in size
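Read-out: OD600 growth recovery of NS1-expressing budding yeast. Cells grown overnight at 30C in -URA glucose medium, washed, resuspended and diluted 1:100 in 2% galactose assay medium, pH 6.0. Same strain lacking NS1 served as positive control.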
Shiga toxin inh: blocks Shiga toxin action in Vero cells | Vero cells, Shiga toxin protein synthesis inhibition reporter | inhibition, % at 38.7 µM | 9.2% of 290,000 active | AID 2315; in the data active means inhibition mostly above about 28%, no sharp cut-off; inactive means mostly below about 43%; further: 0% is about no effect
Cycloheximide cs: counter-screen for Shiga toxin inhibitors: cycloheximide protein synthesis inhibition. cell reporter, cycloheximide protein synthesis inhibition counterscreen. max response, %. 12% of 300,000 active. AID 2314; in the data active means max response mostly above about 13%, no sharp cut-off; inactive means mostly below about 14%; further: read at 38.3 µM for the half of the compounds with a filed dose; 0% is about no effect
Pf growth 48h: inhibits P. falciparum growth in the first generation, 48 h. Potency, µM (highest dose often 28.7 µM), for inactives: top-dose activity change, negative = inhibition, hits mostly inhibitors. 5.9% of 310,000 active. AID 504832. P. falciparum luciferase growth in erythrocytes, 48 h; further: potency means the concentration at half of the fitted maximal effect; on the % scale 0 is the no-effect control and ±100 the full control effect
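In quantitative HTS format, infected erythrocytes bearing luciferase-reporter parasites were treated for a single generation at 37 C. Luminescence after adding detection reagent served as the growth measure.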
Pf growth 96h: P. falciparum growth inhibition at 96 hours | P. falciparum luciferase reporter growth, 96 h | Potency, µM (top dose mostly 28.7 µM), inactives show top-dose activity change, negative = inhibition, most hits filed as inhibitors | 6.9% of 320,000 active | AID 504834; further: potency means the concentration at half of the fitted maximal effect; on the % scale 0 is the no-effect control and ±100 the full control effect
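96 h incubation, 37 C, 5% CO2, of luciferase-reporter P. falciparum-infected RBCs (2% hematocrit, 0.05% parasitemia final) with test compounds; endpoint luminescence.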
SARS PLpro yeast: SARS-CoV PLP inhibition in yeast. AID 485353. S. cerevisiae expressing SARS-CoV PLpro, growth rescue. Potency, µM (doses to about 32.9 µM), for inactives: at the highest dose activity, positive = growth rescue, most hits filed as activators. 0.19% of 330,000 active; calls by dose curve; further: potency means the concentration at half of the fitted maximal effect; 0% is about no effect; nearly all actives have a fitted effect of over 55% in size
* = called active by the depositor; [ ] = dose if it differs, or a comment. Compounds with a hit are over-represented: about 21% of the library has one in this group of screens. Unless noted, the call rests on the fitted dose curve; in most records, active means well fitted inhibition curve with a large enough effect; inconclusive means small, poorly fitted or top-dose-only effect, or another doubt; inactive means no such curve, though single readings can be large or run the other way.

For O=[N+]([O-])c1ccc2nc(N3CCCC3)sc2c1 the results were NS1 function inh 0.6%, Shiga toxin inh 68.2*, Cycloheximide cs 28.7*, Pf growth 48h 13.6%[0.00184 µM], Pf growth 96h 172.7% and SARS PLpro yeast 0.8%.
For CCN1CCN(S(=O)(=O)c2ccc(C(=O)Nc3sc4c(c3C(N)=O)CCN(CC)C4)cc2)CC1 the results were NS1 function inh 5.5%, Shiga toxin inh -34.8, Cycloheximide cs -5.4, Pf growth 48h inconclusive, Pf growth 96h inconclusive and SARS PLpro yeast -3.5%.
Screening Nc1ccc2nc(-c3ccccc3)sc2c1 returned NS1 function inh -9.6%, Shiga toxin inh 25.1, Cycloheximide cs 9.0, Pf growth 48h 134.9% and Pf growth 96h 0.0%.
Screening COc1cc(/C=N/NS(=O)(=O)c2ccc(C)c([N+](=O)[O-])c2)ccc1O returned Shiga toxin inh 122.3*, Cycloheximide cs 35.7*, Pf growth 48h -0.4%, Pf growth 96h 25.5% and SARS PLpro yeast 0.8%.
Screening CC(=NCCN1CCNCC1)C1=C(O)CC(C)(C)CC1=O returned NS1 function inh 3.4%, Shiga toxin inh -18.7, Cycloheximide cs -2.8, Pf growth 48h 6.2%, Pf growth 96h 33.9% and SARS PLpro yeast -0.7%.
Screening Cc1[nH]c2ccccc2c1-c1nc(-c2ccc(Cl)cc2)nnc1-c1ccccc1 returned Shiga toxin inh -1.3, Cycloheximide cs 13.4, Pf growth 48h -5.8%, Pf growth 96h 52.1% and SARS PLpro yeast 0.5%.
`COCCN(CCOC)c1cc(C)c(C#N)c2nc3ccccc3n12` gave NS1 function inh 5.9%, Shiga toxin inh 11.9, Cycloheximide cs -2.4, Pf growth 48h inconclusive, Pf growth 96h 10.4µM* and SARS PLpro yeast -4.0%.
`CC1=NNC(=O)C1CCC(=O)N/N=C/c1c(Cl)cccc1Cl` (configuration not stated) gave Shiga toxin inh -13.7, Cycloheximide cs -1.4, Pf growth 48h -18.3%, Pf growth 96h inconclusive and SARS PLpro yeast 0.3%.
For COc1ccc2oc(C(=O)OCC(=O)N3CCN(S(=O)(=O)c4ccc(C)cc4)CC3)c(C)c2c1 the results were NS1 function inh -14.9%, Shiga toxin inh -8.2, Cycloheximide cs -1.6, Pf growth 48h -9.2%, Pf growth 96h 1.7% and SARS PLpro yeast 3.7%.
Screening COc1ccc(N=Cc2c(O)n(CC3CCCO3)c(=O)[nH]c2=O)cc1 (configuration not stated) returned NS1 function inh -8.4%, Shiga toxin inh 28.2, Cycloheximide cs 11.5*, Pf growth 48h 18.4%, Pf growth 96h 15.4% and SARS PLpro yeast 3.5%.
For COc1cc(C(=S)N2CCOCC2)ccc1OC(=O)c1cc([N+](=O)[O-])c(C)c([N+](=O)[O-])c1 the results were NS1 function inh 15.7%, Shiga toxin inh -11.9, Cycloheximide cs -1.4, Pf growth 48h -0.5%, Pf growth 96h 1.65µM* and SARS PLpro yeast 15.8%.
`O=C(O)C1CCCCN1S(=O)(=O)c1ccc(Cl)s1` (configuration not stated) gave NS1 function inh 0.2%, Shiga toxin inh -15.9, Cycloheximide cs 0.2, Pf growth 96h 9.28µM* and SARS PLpro yeast 5.8%.
For CCOc1ccc(NCC(=O)c2ccc(C)cc2)cc1 the results were Shiga toxin inh 63.4*, Cycloheximide cs 15.6*, Pf growth 48h -8.4%, Pf growth 96h -10.2% and SARS PLpro yeast -1.3%.
Screening CC(=O)OCC1=C(C(=O)O)N2C(=O)C(NC(=O)CCn3nc(C(F)(F)F)c(Br)c3C3CC3)C2SC1 (configuration not stated) returned Shiga toxin inh 23.0, Cycloheximide cs -2.2, Pf growth 48h 7.4%, Pf growth 96h 17.5% and SARS PLpro yeast 0.1%.
COc1ccc(OC)c(CN2CCN(C(=O)COc3cccc(C)c3)CC2)c1 was read as NS1 function inh -3.0%, Shiga toxin inh 8.4, Cycloheximide cs 2.0, Pf growth 48h -10.7%, Pf growth 96h -27.1% and SARS PLpro yeast 4.7%.
`Cc1cc(C(=O)N2CCCC(Nc3ccc(F)cc3)C2)n(C)n1` (configuration not stated) gave NS1 function inh 8.4%, Shiga toxin inh 16.4, Cycloheximide cs 3.3, Pf growth 48h inconclusive, Pf growth 96h -19.3% and SARS PLpro yeast 2.2%.
Cc1ccc(OCC(=O)NCC2CCCO2)c(C)c1 (configuration not stated) was read as NS1 function inh -1.3%, Shiga toxin inh 33.8, Cycloheximide cs 39.4*, Pf growth 48h 17.5%, Pf growth 96h 18.6% and SARS PLpro yeast 0.6%.
For COC(=O)[C@H](Cc1ccccc1)NC(=O)c1ccc2ccccc2n1 the results were NS1 function inh -26.1%, Shiga toxin inh 40.6*, Cycloheximide cs 17.7, Pf growth 48h 206.6%, Pf growth 96h 215.4% and SARS PLpro yeast -6.5%.
For COc1cccc2oc3cc(C#Cc4ccccn4)ccc3c(=O)c12 the results were NS1 function inh -0.3%, Shiga toxin inh 35.3*, Cycloheximide cs 27.2*, Pf growth 48h -6.2%, Pf growth 96h inconclusive and SARS PLpro yeast -13.0%.
`Clc1cccc(OCc2nc(-c3ccncc3)no2)c1` gave NS1 function inh -1.1%, Shiga toxin inh 45.2, Cycloheximide cs 33.8*, Pf growth 48h 26.1%[5.75 µM], Pf growth 96h 119.4% and SARS PLpro yeast -1.6%.
COc1ccc(Cc2nnc3sc(SCC(=O)Nc4ccccc4)nn3c2=O)cc1OC was read as Pf growth 48h -26.0%, Pf growth 96h inconclusive and SARS PLpro yeast 3.1%.
For O=C(CCc1cnccn1)NC1CCCc2c1cnn2-c1ccc(F)cc1F (configuration not stated) the results were NS1 function inh -1.8%, Shiga toxin inh -8.4, Cycloheximide cs -2.2, Pf growth 48h 15.6%, Pf growth 96h 3.8% and SARS PLpro yeast 0.5%.
Screening O=C1CN(CC(=O)N2CCCCC2)c2ccccc2O1 returned NS1 function inh -216.1%, Shiga toxin inh 34.2, Cycloheximide cs 23.6*, Pf growth 48h 47.2%, Pf growth 96h inconclusive and SARS PLpro yeast -24.5%.
`C=CCN(c1ccc(F)cc1)S(=O)(=O)c1cc(C(=O)NC2CCC(O)CC2)ccc1Cl` (configuration not stated) gave Pf growth 48h inconclusive, Pf growth 96h 5.22µM* and SARS PLpro yeast -3.3%.
For CN(C)C(=O)CCC(=O)N1CCCC(C(=O)c2ccc3c4c(cccc24)CC3)C1 (configuration not stated) the results were NS1 function inh 3.9%, Shiga toxin inh 14.0, Cycloheximide cs 10.4, Pf growth 48h -2.2%, Pf growth 96h 14.7µM* and SARS PLpro yeast 0.8%.
N#C/C(=N\Nc1ccccc1F)c1nc(-c2ccccc2)cs1 was read as Shiga toxin inh 2.3, Cycloheximide cs 3.1, Pf growth 48h 33.3%, Pf growth 96h inconclusive and SARS PLpro yeast -0.8%.
Screening COc1ccccc1NC(=O)COC(=O)COc1cccc2c1OC(C)(C)C2 returned Pf growth 48h -12.6% and Pf growth 96h 12.3%.
For c1ccc(-c2nn[nH]n2)cc1 the results were NS1 function inh 1.7%, Shiga toxin inh -8.9, Cycloheximide cs -2.9, Pf growth 48h 0.0%, Pf growth 96h 25.5% and SARS PLpro yeast -2.8%.
CCCN1CCN(C(=O)c2oc3c(Cl)cccc3c2C)CC1 was read as NS1 function inh 8.8%, Shiga toxin inh -4.2, Cycloheximide cs -2.1, Pf growth 48h 22.4%, Pf growth 96h 33.8% and SARS PLpro yeast 0.3%.
